Assay results taken from the supplement of paper PMC12636033.
± gives the standard deviation of the averaged measurements. Over roughly 33,000 sequences, “E-score (rank enrichment, -0.5 to 0.5)” has its median near -0.0068; the highest 2% begin near 0.24. The sample holds the highest values, similar sequences and a random draw of the others, so the mix is not that of the screen.

Each sequence was assayed on muMax20 (Max(13-93) K31hArg/K57hArg, M65Nle) (assay: PBM 8-mer E-score (E-score (rank enrichment, -0.5 to 0.5)); higher = stronger preferential binding).
Description: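 Protein binding microarray (universal PBM chip covering all 10-mers in fixed probe flanks) with chemically synthesized human Max(13-93) bHLH-LZ analogs (not full-length Max) bearing noncanonical residues (hArg, Tha, Aib, Nle at 65) and aromatic Cys staples. Read-out per 8-mer (and its reverse complement): E-score (rank-based enrichment, -0.5 to 0.5) and Z-score of median probe intensity.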

Sequence	PBM 8-mer E-score
CGCGACCA	-0.136 ± 0.0046
CCAATGAG	-0.095 ± 0.001
ATCATAAG	0.19 ± 0.028
ATACAAAC	0.225 ± 0.037
AAAACTTT	0.133 ± 0.058
CCTCCTAA	0.0365 ± 0.0066
ATGCCTGG	-0.0874 ± 0.034
ACATAAGA	0.174 ± 0.014
AAAGTATA	0.315 ± 0.012
ACCCCGAG	-0.142 ± 0.045
AATCACAT	0.242 ± 0.066
ATATATTA	0.225 ± 0.056
ACACCGAT	-0.183 ± 0.16
GGGTACAA	0.0175 ± 0.13
GGCGGGAA	-0.0111 ± 0.026
AGAGCAAT	-0.0507 ± 0.013
AGAAACAC	0.00585 ± 0.032
TGCCTGAA	-0.00136 ± 0.071
ATCACATC	0.00749 ± 0.048
ATGGTAAA	0.13 ± 0.053
AAAAGATG	0.263 ± 0.086
ATTGCAGA	-0.0371 ± 0.034
CATATTAA	0.297 ± 0.012
AAGATGTG	0.128 ± 0.009
AATATTGT	0.256 ± 0.006

Sequence	PBM 8-mer E-score
GACGCTAA	-0.13 ± 0.072
AGCATTCC	-0.123 ± 0.17
AGGCACGA	0.109 ± 0.032
ACTACAAC	0.268 ± 0.024
CTACGATA	0.082 ± 0.02
AACAAGTT	0.0361 ± 0.093
GTGTAAAA	0.113 ± 0.016
TGCTTAAA	0.024 ± 0.12
ACAACAAG	0.262 ± 0.017
ATTATGTG	0.164 ± 0.049
ATAAAGTA	0.228 ± 0.048
CTGTTTAC	0.106 ± 0.041
ACATGAGA	0.253 ± 0.039
CACGCGTC	0.208 ± 0.048
ATTCCACA	0.101 ± 0.1
AAAACAAT	0.265 ± 0.029
AACGGCCT	0.269 ± 0.11
CCATGTCG	-0.0015 ± 0.13
CAATTGTG	0.0641 ± 0.093
GCCCGCCC	0.0169 ± 0.057
CATGCATC	0.0441 ± 0.017
GATGCTAA	-0.0557 ± 0.067
CATGTTTA	0.249 ± 0.0042
AACTTATG	0.0994 ± 0.081
ATAGTAAA	0.262 ± 0.012

Sequence	PBM 8-mer E-score
CAAAAACC	0.237 ± 0.016
AACATGTT	0.22 ± 0.04
GGAGCTAA	-0.194 ± 0.096
GCCTTGTA	0.029 ± 0.077
CCACGCGC	0.03925 ± 0.00016
ACACGTCT	0.0471 ± 0.065
ACATAATG	0.231 ± 0.099
ATTATAAT	0.201 ± 0.042
ATTTCAAG	0.104 ± 0.023
ACGGGAGT	0.0635 ± 0.097
ATGTATCA	0.135 ± 0.08
CCTTGTAC	0.176 ± 0.15
ACGTGTTA	0.321 ± 0.015
ATTTGTCA	0.123 ± 0.0081
ATCGGCAA	-0.18 ± 0.089
CGTTCGCA	-0.0226 ± 0.0093
AACTCCCG	-0.034 ± 0.042
ATTAACTC	0.173 ± 0.0096
AGTATTTA	0.222 ± 0.019
GACGCTCC	-0.151 ± 0.072
ACCACGCG	0.3 ± 0.11
ATAAAGCG	0.0396 ± 0.047
CGGAGCAC	-0.157 ± 0.021
AAAAGCAC	0.162 ± 0.061
CGCCATTA	-0.0752 ± 0.029

Sequence	PBM 8-mer E-score
CAATCATC	-0.0452 ± 0.15
TAAAACCA	0.131 ± 0.048
AAAGTAGA	0.0577 ± 0.0065
CCATGGTC	-0.1574 ± 0.0011
ACCAGTTG	-0.0933 ± 0.12
AATGAATA	0.275 ± 0.093
GTATGATA	0.323 ± 0.069
CACGCGTG	0.314 ± 0.11
ATAAAACG	0.194 ± 0.02
ATACAACG	0.203 ± 0.026
CAGATGTA	0.138 ± 0.011
ATACGTAC	0.188 ± 0.074
AAAACAAC	0.00369 ± 0.069
AATATATT	0.244 ± 0.0097
GTTGGTAA	0.0564 ± 0.03
ACTGATGG	-0.0638 ± 0.09
CCCAAATA	0.176 ± 0.061
CCGCGACA	-0.0992 ± 0.1
ACGTGTCG	0.237 ± 0.075
GCGCGAAC	-0.0762 ± 0.17
CAGAACTA	-0.169 ± 0.18
CAGCTAAC	-0.15 ± 0.12
ATATTGAC	0.0428 ± 0.0027
ACGCTAAG	-0.149 ± 0.038
ACTGCCAG	-0.0897 ± 0.06

Sequence	PBM 8-mer E-score
CTTTTAGC	0.0351 ± 0.039
CCTTTCCA	0.0937 ± 0.037
CGCTCGCA	-0.00112 ± 0.055
AGCGTGAC	0.117 ± 0.086
AGATACAG	0.218 ± 0.024
ACATGTCA	0.0739 ± 0.079
CGTATACA	0.216 ± 0.049
AACGTGGG	0.184 ± 0.14
ATGCATTA	0.28 ± 0.079
GAACTTTA	-0.157 ± 0.037
CGAGGGAG	0.0101 ± 0.048
CAATGTGA	0.148 ± 0.0073
AGGAACTA	-0.0068 ± 0.0036
ACCACCGC	-0.0018 ± 0.023
ACGCACAG	-0.11 ± 0.11
CGTGCTAA	-0.0595 ± 0.097
ACATGTAC	0.286 ± 0.021
TCCGCGCA	-0.113 ± 0.072
TTGTACAA	0.284 ± 0.073
AATCAACA	0.256 ± 0.032
ATTCGCTA	0.0997 ± 0.028
ACGCACGT	0.288 ± 0.066
GCGTCGAC	-0.038 ± 0.027
AAAAGATT	0.0851 ± 0.1
ATTAATAA	0.274 ± 0.0099

Sequence	PBM 8-mer E-score
ACATGTGA	0.313 ± 0.063
CGTCTGGA	-0.178 ± 0.11
ACGTGCGG	0.105 ± 0.078
CCTCGACA	-0.0844 ± 0.042
CATAACAA	0.147 ± 0.03
CTTTCAAA	0.267 ± 0.044
TAATTTGA	0.0569 ± 0.0096
AATTATAA	0.189 ± 0.036
CCATGCTC	0.0121 ± 0.13
GATTAACA	0.156 ± 0.037
ACCCAATA	0.132 ± 0.054
ACCGGCTG	-0.257 ± 0.018
ACCGCGTA	0.0588 ± 0.11
AGCACATG	0.266 ± 0.049
CTACTCGC	-0.176 ± 0.076
CGAATATA	0.237 ± 0.065
CAGGCTTC	-0.0969 ± 0.0043
ATGTGTTA	0.276 ± 0.076
CCGGCCGC	-0.23 ± 0.0085
ATGTGGCA	0.0287 ± 0.095
TGTTATAA	0.279 ± 0.056
ATTCGTGC	0.0424 ± 0.086
ATGCCAAA	0.111 ± 0.027
GCGAATCA	-0.157 ± 0.067
ACTAATAC	0.158 ± 0.089

Sequence	PBM 8-mer E-score
ATTGTAAG	0.16 ± 0.042
ACATGCTA	0.164 ± 0.071
ATATGTGC	0.121 ± 0.056
AAAAAACG	0.241 ± 0.023
AATCGGAT	-0.181 ± 0.015
GGGTGTTA	0.0328 ± 0.0072
CGAGCCGA	-0.153 ± 0.036
ATACACAG	0.0766 ± 0.089
ATTAACAA	0.246 ± 0.052
AAAAACAC	0.283 ± 0.042
CCTCGGTA	-0.295 ± 0.042
ACAATCAC	0.228 ± 0.053
CCCACGGA	-0.0746 ± 0.039
GAGATTGC	-0.148 ± 0.0026
TACGTGGA	0.0197 ± 0.044
CTACTATA	0.249 ± 0.062
ATTAAAAG	0.119 ± 0.073
AGACATAG	-0.014 ± 0.18
GCCCACCC	0.294 ± 0.07
GTAAAGTA	0.284 ± 0.074
CCGTGACG	-0.149 ± 0.01
ATAAACAC	0.164 ± 0.11
